{"source": "PubChem BioAssay (NCATS)", "key": {"[1]": {"target": "Aldehyde dehydrogenase, mitochondrial (Homo sapiens) (UniProt P05091)", "assay": "qHTS for Inhibitors of the Aldehyde Dehydrogenase Family (ALDH2) Primary screen (AID 2061308); also: nearly all actives have a fitted effect of over 55% in size", "conditions": "ALDH2 enzyme inhibition qHTS, 1536-well; series mostly up to 56 µM"}, "[2]": {"target": "Retinaldehyde dehydrogenase 3 (Homo sapiens) (UniProt P47895)", "assay": "qHTS for Inhibitors of the Aldehyde Dehydrogenase Family (ALDH1A3) Primary screen (AID 2061315)", "conditions": "ALDH inhibition qHTS; series mostly up to 56 µM"}}, "note": "Inconclusive results are not listed. Entries that show only a call come without a potency. Active and inactive are the calls of the source. Calls follow the shape of the dose curve; as a rule, active = well fitted curve in the direction sought with a large enough effect; inconclusive = small, poorly fitted or top-dose-only effect, or another doubt; inactive = no such curve, though single readings can be large; an effect the other way counts as inactive or inconclusive."}
{"compound": "Cc1cc(C)n2ncc(C(=O)Nc3ccc(S(C)(=O)=O)cc3)c2n1", "values": [{"measurement": "Potency", "setting": "[1]", "value": "inactive"}, {"measurement": "Potency", "setting": "[2]", "value": "inactive"}]}
{"compound": "CNc1oc(-c2ccc3cnccc3c2)nc1C#N", "values": [{"measurement": "Potency", "setting": "[1]", "value": "inactive"}, {"measurement": "Potency", "setting": "[2]", "value": "inactive"}]}
{"compound": "Cc1cc(C)n2ncc(C(=O)Nc3ccncc3)c2n1", "values": [{"measurement": "Potency", "setting": "[1]", "value": "inactive"}, {"measurement": "Potency", "setting": "[2]", "value": "inactive"}]}
{"compound": "CC(C)C[C@H](C(=O)O)c1cc(-c2ccc(C(F)(F)F)cc2)cc(-c2ccc(C(F)(F)F)cc2)c1", "values": [{"measurement": "Potency", "setting": "[1]", "value": "inactive"}, {"measurement": "Potency", "setting": "[2]", "value": "inactive"}]}
{"compound": "Cc1ccc(S(=O)(=O)Nc2cnccc2C(=O)Nc2ccc(-c3nc4ccccc4[nH]3)cc2)cc1", "values": [{"measurement": "Potency", "setting": "[1]", "value": "inactive"}, {"measurement": "Potency", "setting": "[2]", "value": "inactive"}]}
{"compound": "C=CCSc1nnc(-c2cccc3ccccc23)o1", "values": [{"measurement": "Potency", "setting": "[1]", "value": "inactive"}, {"measurement": "Potency", "setting": "[2]", "value": "inactive"}]}
{"compound": "CCCCCn1ncc2c3sc(C)cc3n(C)c2c1=O", "values": [{"measurement": "Potency", "setting": "[1]", "value": "inactive"}, {"measurement": "Potency", "setting": "[2]", "value": "inactive"}]}
{"compound": "CCN(CC)CCCn1c(-c2ccccc2)nc2c(NCCOC)nc(C)nc21", "values": [{"measurement": "Potency", "setting": "[1]", "value": "inactive"}, {"measurement": "Potency", "setting": "[2]", "value": "inactive"}]}
{"compound": "CC1=C(CC(=O)O)c2cc(F)ccc2C1=Cc1ccc(S(C)(=O)=O)cc1", "values": [{"measurement": "Potency", "setting": "[1]", "value": "inactive"}, {"measurement": "Potency", "setting": "[2]", "value": "inactive"}]}
{"compound": "CC(C)(C)n1nc(Cc2cccc3ccccc23)c2c(N)ncnc21", "values": [{"measurement": "Potency", "setting": "[1]", "value": "inactive"}, {"measurement": "Potency", "setting": "[2]", "value": "inactive"}]}
{"compound": "Fc1cnc(-c2ccccc2C(F)F)nc1NCc1ccc(-c2ccn[nH]2)cc1", "values": [{"measurement": "Potency", "setting": "[1]", "value": "inactive"}, {"measurement": "Potency", "setting": "[2]", "value": "inactive"}]}
{"compound": "CC(=O)c1ccc(N2CCN(S(=O)(=O)c3ccc4[nH]c(=O)oc4c3)CC2)cc1", "values": [{"measurement": "Potency", "setting": "[1]", "value": "inactive"}, {"measurement": "Potency", "setting": "[2]", "value": "inactive"}]}
{"compound": "Cc1cc2c(s1)c1cnn(Cc3cc(C(F)(F)F)ccc3F)c(=O)c1n2C", "values": [{"measurement": "Potency", "setting": "[1]", "value": "inactive"}, {"measurement": "Potency", "setting": "[2]", "value": "inactive"}]}
{"compound": "O=[N+]([O-])c1nccn1CO[C@@H](CO)[C@H](O)CO", "values": [{"measurement": "Potency", "setting": "[1]", "value": "inactive"}, {"measurement": "Potency", "setting": "[2]", "value": "inactive"}]}
{"compound": "O=C(O)c1ccc(-c2ccc3ncnc(NCCc4cnc[nH]4)c3c2)o1", "values": [{"measurement": "Potency", "setting": "[1]", "value": "inactive"}, {"measurement": "Potency", "setting": "[2]", "value": "inactive"}]}
{"compound": "NC(=O)C1CCN(c2nc(-c3cccnc3)cs2)CC1", "values": [{"measurement": "Potency", "setting": "[1]", "value": "inactive"}, {"measurement": "Potency", "setting": "[2]", "value": "inactive"}]}
{"compound": "COCc1nn2c(=O)cc(N3CCNCC3)nc2s1", "values": [{"measurement": "Potency", "setting": "[1]", "value": "inactive"}, {"measurement": "Potency", "setting": "[2]", "value": "inactive"}]}
{"compound": "Cc1cc(C)n2ncc(C(=O)Nc3cccc(C#N)c3)c2n1", "values": [{"measurement": "Potency", "setting": "[1]", "value": "inactive"}, {"measurement": "Potency", "setting": "[2]", "value": "inactive"}]}
{"compound": "CN(CC(=O)Nc1ccc(N2CCOCC2)cc1)Cc1ccccc1O", "values": [{"measurement": "Potency", "setting": "[1]", "value": "inactive"}, {"measurement": "Potency", "setting": "[2]", "value": "inactive"}]}
{"compound": "COCCCc1cc(F)c(S(=O)(=O)N2CCN(S(=O)(=O)c3ccc4c(c3)OCCO4)CC2)cc1F", "values": [{"measurement": "Potency", "setting": "[1]", "value": "inactive"}, {"measurement": "Potency", "setting": "[2]", "value": "inactive"}]}
{"compound": "COc1cccc(-c2nnc3n2N=C(c2ccccc2OC)CS3)c1", "values": [{"measurement": "Potency", "setting": "[1]", "value": "inactive"}, {"measurement": "Potency", "setting": "[2]", "value": "inactive"}]}
{"compound": "CCCc1cc(=O)c2ccccc2n1C", "values": [{"measurement": "Potency", "setting": "[1]", "value": "inactive"}, {"measurement": "Potency", "setting": "[2]", "value": "inactive"}]}
{"compound": "O=C(Nc1ccc(S(=O)(=O)Nc2nccs2)cc1)c1ccncc1", "values": [{"measurement": "Potency", "setting": "[1]", "value": "inactive"}, {"measurement": "Potency", "setting": "[2]", "value": "inactive"}]}
{"compound": "COC(=O)c1cc(F)c(S(=O)(=O)N2CCN(S(=O)(=O)c3ccc4c(c3)OCCO4)CC2)cc1F", "values": [{"measurement": "Potency", "setting": "[1]", "value": "inactive"}, {"measurement": "Potency", "setting": "[2]", "value": "inactive"}]}
{"compound": "COc1ccc(C(=O)OCC#CCSc2nnc(-c3cccc4ccccc34)o2)cc1", "values": [{"measurement": "Potency", "setting": "[1]", "value": "inactive"}, {"measurement": "Potency", "setting": "[2]", "value": "inactive"}]}
{"compound": "Cc1nc(CSc2ncnc3ccc(-c4ccc5c(c4)OCO5)cc23)cs1", "values": [{"measurement": "Potency", "setting": "[1]", "value": "inactive"}, {"measurement": "Potency", "setting": "[2]", "value": "inactive"}]}
{"compound": "CCCCN1C(=O)c2ccccc2C1=O", "values": [{"measurement": "Potency", "setting": "[1]", "value": "inactive"}, {"measurement": "Potency", "setting": "[2]", "value": "inactive"}]}
{"compound": "Cc1ccc(-c2ccc(=O)n(CC(=O)NCCc3ccccc3)n2)cn1", "values": [{"measurement": "Potency", "setting": "[1]", "value": "inactive"}, {"measurement": "Potency", "setting": "[2]", "value": "inactive"}]}
{"compound": "COc1ccc(-c2ccc3ncnc(NCc4nc(C)cs4)c3c2)cc1OC", "values": [{"measurement": "Potency", "setting": "[1]", "value": "inactive"}, {"measurement": "Potency", "setting": "[2]", "value": "inactive"}]}
{"compound": "CCCCc1nnc(-c2cnn(C)c2N)n1CCCn1ccnc1", "values": [{"measurement": "Potency", "setting": "[1]", "value": "inactive"}, {"measurement": "Potency", "setting": "[2]", "value": "inactive"}]}
{"compound": "COc1cc(O)c(C(CC(=O)N2CC(C)NC(C)C2)c2ccc3c(c2)OCO3)c(OC)c1", "note": "(centres undefined)", "values": [{"measurement": "Potency", "setting": "[1]", "value": "inactive"}, {"measurement": "Potency", "setting": "[2]", "value": "inactive"}]}
{"compound": "CC(C)Oc1ccc(-c2ccc(=O)n(CC(=O)NCCc3ccccc3)n2)cc1", "values": [{"measurement": "Potency", "setting": "[1]", "value": "inactive"}, {"measurement": "Potency", "setting": "[2]", "value": "inactive"}]}
{"compound": "CCCn1c(-c2ccc(F)cc2)nc2c(NC(C)CCCN(CC)CC)nc(C)nc21", "note": "(centres undefined)", "values": [{"measurement": "Potency", "setting": "[1]", "value": "inactive"}, {"measurement": "Potency", "setting": "[2]", "value": "inactive"}]}
{"compound": "Cc1cc(C)nc(NC(=S)N2CCN(c3nccc(C(F)(F)F)n3)CC2)c1", "values": [{"measurement": "Potency", "setting": "[1]", "value": "inactive"}, {"measurement": "Potency", "setting": "[2]", "value": "inactive"}]}
{"compound": "O=C(Cc1ccccc1)Nc1ncnc2c1C(c1ccccc1)c1c(ccc3ccccc13)O2", "note": "(centres undefined)", "values": [{"measurement": "Potency", "setting": "[1]", "value": "inactive"}, {"measurement": "Potency", "setting": "[2]", "value": "inactive"}]}
{"compound": "Cc1nc(N2CCOCC2)c2nc(-c3ccccc3)n(CCN3CCOCC3)c2n1", "values": [{"measurement": "Potency", "setting": "[1]", "value": "inactive"}, {"measurement": "Potency", "setting": "[2]", "value": "inactive"}]}
{"compound": "COc1ccc2nc(-c3ccc(OC)c(OC)c3)sc2c1", "values": [{"measurement": "Potency", "setting": "[1]", "value": "inactive"}, {"measurement": "Potency", "setting": "[2]", "value": "inactive"}]}
{"compound": "Cc1cnc(-c2ccccc2C2COC2)nc1NCC1CCN(c2cccnc2)CC1", "values": [{"measurement": "Potency", "setting": "[1]", "value": "inactive"}, {"measurement": "Potency", "setting": "[2]", "value": "inactive"}]}
{"compound": "O=C1CCCC2=C1C1(CCCC1)N=C(Nc1nc3cc4ccccc4cc3o1)N2", "values": [{"measurement": "Potency", "setting": "[1]", "value": "inactive"}, {"measurement": "Potency", "setting": "[2]", "value": "inactive"}]}
{"compound": "CCOc1ccc(C(=O)Oc2ccc(-c3nc4ccccc4[nH]3)cc2)cc1[N+](=O)[O-]", "values": [{"measurement": "Potency", "setting": "[1]", "value": "inactive"}, {"measurement": "Potency", "setting": "[2]", "value": "inactive"}]}
{"compound": "O=S(=O)(c1cccc(F)c1)N1CCN(S(=O)(=O)c2ccc3c(c2)OCCO3)CC1", "values": [{"measurement": "Potency", "setting": "[1]", "value": "inactive"}, {"measurement": "Potency", "setting": "[2]", "value": "inactive"}]}
{"compound": "C[n+]1cc(C(O)(c2ccccc2)c2ccccc2)n2ccccc21", "values": [{"measurement": "Potency", "setting": "[1]", "value": "inactive"}, {"measurement": "Potency", "setting": "[2]", "value": "inactive"}]}
